Laboratory results published in PubChem BioAssay (NCI).
Compounds without any hit were thinned out: in the full panel of roughly 83,000, 20% have a hit.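 Plates (96-well) were seeded with cells, treated with compound at one concentration, and incubated for 48 hours before percent growth was determined.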 Unmarked numbers belong to inactive results. Active and inactive are the calls of the source. Rule for the calls: active = growth percent below 10; inactive = the rest.

How the values were obtained:
Test in all cases: NCI-60 one-dose screen, 48 h (100 = growth as untreated, 0 = no growth, -100 = all killed)
Conditions in all cases: 10 µM unless noted
[1] = tested on: EKVX NSCLC
[2] = tested on: SN12C renal
[3] = tested on: ACHN renal
[4] = tested on: CAKI-1 renal
[5] = tested on: A498 renal
[6] = tested on: CCRF-CEM leukemia
[7] = tested on: MOLT-4 leukemia
[8] = tested on: SR leukemia
[9] = tested on: RPMI-8226 leukemia
[10] = tested on: OVCAR-8 ovarian
[11] = tested on: OVCAR-5 ovarian
[12] = tested on: OVCAR-4 ovarian
[13] = tested on: SK-OV-3 ovarian
[14] = tested on: IGROV1 ovarian
[15] = tested on: OVCAR-3 ovarian
[16] = tested on: HS 578T breast
[17] = tested on: NCI/ADR-RES ovarian
[18] = tested on: UO-31 renal
[19] = tested on: TK-10 renal

| Structure (SMILES) | growth [1] | growth [2] [%] | growth [3] [%] | growth [4] [%] | growth [5] | growth [6] [%] | growth [7] | growth [8] [%] | growth [9] | growth [10] [%] | growth [11] [%] | growth [12] [%] | growth [13] [%] | growth [14] [%] | growth [15] | growth [16] [%] | growth [17] [%] | growth [18] [%] | growth [19] [%] |
| --- | --- | --- | --- | --- | --- | --- | --- | --- | --- | --- | --- | --- | --- | --- | --- | --- | --- | --- | --- |
| COc1cc(NC(C)CCCN)c2nc(C)ccc2c1Oc1ccc(F)cc1 (stereo not drawn) | 75.1% | 69.9 | 84.6 | 75.9 | 60.4% | 78.2 | 63.1% | 60.9 | 70.3% | 77.4 | 83.4 | 62.6 | 105 | 56.2 | 71.3% | 49.7 | 77.6 |  |  |
| COc1ccccc1NC(=O)c1sc2nc3c(cc2c1N)C(=O)CCC3 |  | 70.2 | 70.4 | 52.7 | -5.03% (active) | 67.7 |  | 64 | 84.3% | 90.6 | 76.1 | 91.4 | 39 | 82.9 | 87% | 65.6 | 58.6 | 70.5 |  |
| COc1cc(-c2nnc(-c3nc(-c4cc(OC)c(OC)c(OC)c4)n4ccccc34)o2)ccc1N | 8.84% (active) | 50.4 |  | 59.3 | 98.8% | 43 | 64.6% | 69.6 | 39.6% | 50.8 | 106 | 76.5 | 96 | 56.4 |  |  | 61.3 | 38.6 |  |
| O=C1/C(=C/c2ccc(F)cc2)Cc2ccccc21 |  | 99.5 | 98.2 | 113 |  |  | 98.3% |  | 98% | 101 | 92.6 | 87.7 | 110 | 105 | 110% | 109 | 107 | 92.5 | 96.7 |
| O=C1/C=C/[C@@H](O)[C@@H]2C[C@@H](O)C[C@H]2/C=C/CCC[C@H](CO)O1 | 36.4% | 43.9 | 19.8 | 17.9 | -30.3% (active) | 22.3 | -16.9% (active) |  | 37.4% | 35.4 | 52.8 | 26.2 | 50.7 | 49.9 | -2.9% (active) | 35.5 | 15.9 | 11.2 |  |
| O=C(Nc1ccccc1S)c1ccccc1 | 94.6% | 95.2 |  |  | 86.5% | 106 | 82% | 82.6 |  | 105 | 123 | 98.4 | 115 | 107 | 112% | 103 | 98.1 | 91.8 |  |
| COc1ccc(-c2cc(-c3cccnc3)nc3sc(C(=O)Nc4ccccc4)c(N)c23)cc1OC |  | 57.2 | 41.1 | 46.7 | 65.1% | 36.9 | 32.1% | 52.3 | 0.963% (active) | 58.8 | 86.8 | 80.1 |  | 68.9 | 71.4% | 28.4 | 54.4 | 32.2 |  |
| COc1cccc(/C=C2\Cc3ccccc3C2=O)c1 |  | 98.8 |  | 96.9 |  |  | 93.3% |  | 98.6% |  | 111 | 101 | 101 | 99.3 | 110% | 111 | 105 | 90.7 | 103 |
| CC(=O)/C(=C/c1ccc(Cl)cc1)C(=O)c1ccccc1 |  | 85.4 | 99.4 | 85.2 |  |  | 62% |  | 34.8% | 89.2 | 111 | 79.7 | 101 | 91.6 | 91.3% |  | 85.2 | 65.5 | 101 |
